The values that follow come from ChEMBL document CHEMBL3988442, “University of Dundee, Small-Polar-MMV Screening Library” (2021).

For some of these results: Results with a measured potency or affinity are listed apart.

Common to all, as to parameters: scale not given: direction of the effect not stated beside the values
Assay [1] concerns the target Protein translocase subunit SecA (Escherichia coli (strain K12)) (UniProt P10408). Briefly: Assay to Identify E. coli SecA ATPase Inhibitors. The class given is functional. To be noted: 30 µM.
Assay [2] has as its target T1, Ubiquitin-activating enzyme e1, putative (Leishmania donovani (strain BPK282A1)) (UniProt E9BSI1).
T1 sequence (whole entry): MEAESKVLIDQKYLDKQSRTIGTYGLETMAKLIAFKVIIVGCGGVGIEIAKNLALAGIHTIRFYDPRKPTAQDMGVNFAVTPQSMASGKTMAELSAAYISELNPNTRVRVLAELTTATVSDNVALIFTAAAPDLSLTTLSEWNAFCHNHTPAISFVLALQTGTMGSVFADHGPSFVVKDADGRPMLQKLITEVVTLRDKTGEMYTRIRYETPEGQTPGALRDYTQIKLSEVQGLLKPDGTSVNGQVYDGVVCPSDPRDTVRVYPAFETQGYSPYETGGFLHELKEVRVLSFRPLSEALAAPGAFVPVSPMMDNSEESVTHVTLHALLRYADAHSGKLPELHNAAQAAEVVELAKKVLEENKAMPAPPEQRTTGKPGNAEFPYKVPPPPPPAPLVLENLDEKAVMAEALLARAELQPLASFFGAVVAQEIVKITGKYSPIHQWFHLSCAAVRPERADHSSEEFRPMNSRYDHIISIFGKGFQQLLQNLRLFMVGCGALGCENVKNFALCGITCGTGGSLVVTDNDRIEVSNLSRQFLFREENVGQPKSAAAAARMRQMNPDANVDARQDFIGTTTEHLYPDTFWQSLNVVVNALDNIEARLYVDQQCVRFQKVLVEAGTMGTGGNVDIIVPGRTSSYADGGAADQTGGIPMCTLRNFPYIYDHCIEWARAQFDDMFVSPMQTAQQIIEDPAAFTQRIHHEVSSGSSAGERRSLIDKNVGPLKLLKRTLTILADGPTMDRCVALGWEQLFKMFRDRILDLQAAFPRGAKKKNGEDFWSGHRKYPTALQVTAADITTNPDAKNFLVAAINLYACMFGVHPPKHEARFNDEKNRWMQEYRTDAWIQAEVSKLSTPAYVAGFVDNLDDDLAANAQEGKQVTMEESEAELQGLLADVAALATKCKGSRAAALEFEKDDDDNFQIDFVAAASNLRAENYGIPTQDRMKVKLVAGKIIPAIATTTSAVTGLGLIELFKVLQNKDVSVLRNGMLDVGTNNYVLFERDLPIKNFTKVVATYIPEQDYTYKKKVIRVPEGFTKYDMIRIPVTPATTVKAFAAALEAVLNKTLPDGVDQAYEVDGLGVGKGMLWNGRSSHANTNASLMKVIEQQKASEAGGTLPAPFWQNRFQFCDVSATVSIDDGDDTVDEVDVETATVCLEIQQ
Briefly: Leishmania donovani Ubiquitin Activating Enzyme (LdE1). The class given is functional. The conditions noted are these: 30 µM.

For assay [3], the target named is AMP-activated protein kinase, AMPK (Homo sapiens) (UniProt P54646+O43741+P54619+Q9UGJ0+Q9Y478+Q13131+Q9UGI9). Briefly: AMP-dependent Kinase enzyme assay. An in vitro enzyme assay that detects ADP turnover that is directly proportional to AMPK activity. This uses naive AMPK that is activated during the assay with MK-8722. It is filed as functional. The conditions noted are these: 30 µM.

In assay [4] the target is Sialic acid-binding Ig-like lectin 9 (Homo sapiens) (UniProt Q9Y336). Briefly: Hs-Siglec9 ALPHAscreen SOP 20170721. To be noted: 10 µM.
Assay [5] deals with Trypanosoma cruzi. Briefly: Trypanosoma cruzi phosphomannomutase and mannose-1-phosphate guanylyltransferase assay. It is filed as functional. The conditions noted are these: 10 µM.
For assay [6], the target named is T2, Arginase-2, mitochondrial (Homo sapiens) (UniProt P78540).
T2 sequence (whole entry): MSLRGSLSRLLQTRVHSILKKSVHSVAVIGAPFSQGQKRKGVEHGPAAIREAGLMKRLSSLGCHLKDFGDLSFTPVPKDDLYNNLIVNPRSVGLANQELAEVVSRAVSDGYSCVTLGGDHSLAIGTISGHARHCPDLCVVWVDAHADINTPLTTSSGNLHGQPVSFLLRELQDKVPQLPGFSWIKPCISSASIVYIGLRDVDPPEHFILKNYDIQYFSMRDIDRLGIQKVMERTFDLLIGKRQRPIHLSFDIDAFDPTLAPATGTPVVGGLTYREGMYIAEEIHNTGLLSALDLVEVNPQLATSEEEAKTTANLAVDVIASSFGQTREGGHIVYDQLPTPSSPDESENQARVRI
Nature of the assay: in vitro enzyme assay to detect the production of urea directly proportional to the activity of Arginase II. Further: in the data most compounds retested in dose-response had high values. It is filed as functional. To be noted: 33.3 µM.

The target of assay [7] is T3, Proteasome subunit beta (Trypanosoma cruzi) (UniProt O96673).
T3 sequence (whole entry): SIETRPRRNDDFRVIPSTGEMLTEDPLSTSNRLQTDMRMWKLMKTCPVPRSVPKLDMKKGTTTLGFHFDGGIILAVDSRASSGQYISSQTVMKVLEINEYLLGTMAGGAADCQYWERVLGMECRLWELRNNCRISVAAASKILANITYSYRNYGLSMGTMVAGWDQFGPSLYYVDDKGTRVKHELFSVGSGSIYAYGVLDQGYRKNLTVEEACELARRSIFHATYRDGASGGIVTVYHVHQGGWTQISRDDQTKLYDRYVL
Nature of the assay: Trypanosoma cruzi proteasome chymotrypsin-like activity (TcProtChymo) assay. Further: in the data most compounds retested in dose-response had high values. It is filed as functional. To be noted: 9.37 µM.

The species entered for assay [8] is Homo sapiens. Nature of the assay: To identify inhibition of the IFN signalling (Jak-Stat) pathway via expression of an eGFP reporter gene under the control of an IFN-stimulated response element (ISRE) containing MxA promoter. The conditions noted are these: 30 µM. The class given is functional. A general note: A reporter such as luciferase makes a cellular process visible.

Assay [9] addresses T4, Tyrosyl-tRNA synthetase, putative (Trypanosoma cruzi (strain CL Brener)) (UniProt Q4DSP6).
T4 sequence (whole entry): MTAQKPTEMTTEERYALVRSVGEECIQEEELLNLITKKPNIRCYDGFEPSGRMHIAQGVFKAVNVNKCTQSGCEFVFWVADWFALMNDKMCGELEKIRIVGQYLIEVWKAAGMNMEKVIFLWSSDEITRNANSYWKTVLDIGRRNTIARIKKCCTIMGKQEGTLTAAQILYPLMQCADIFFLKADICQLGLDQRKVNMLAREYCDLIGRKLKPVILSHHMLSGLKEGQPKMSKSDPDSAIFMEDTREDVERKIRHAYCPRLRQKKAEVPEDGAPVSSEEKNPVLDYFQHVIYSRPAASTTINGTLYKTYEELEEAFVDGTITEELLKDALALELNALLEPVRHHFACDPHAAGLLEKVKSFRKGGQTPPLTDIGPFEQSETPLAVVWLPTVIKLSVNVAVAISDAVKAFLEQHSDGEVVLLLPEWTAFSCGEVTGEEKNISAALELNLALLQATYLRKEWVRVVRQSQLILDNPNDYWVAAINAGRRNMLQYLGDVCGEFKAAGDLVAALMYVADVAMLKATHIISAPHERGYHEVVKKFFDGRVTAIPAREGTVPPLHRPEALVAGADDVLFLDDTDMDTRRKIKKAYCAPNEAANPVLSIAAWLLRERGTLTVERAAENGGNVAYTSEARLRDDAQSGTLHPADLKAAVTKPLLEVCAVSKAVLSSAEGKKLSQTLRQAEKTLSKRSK
Briefly: Trypanosoma cruzi tyrosyl tRNA synthetase (TcYRS) _High Tyrosine SOP. Further: in the data most compounds retested in dose-response had high values. The class given is functional. The conditions noted are these: 30 µM.

Assay [10] has as its target T4, Tyrosyl-tRNA synthetase, putative (Trypanosoma cruzi (strain CL Brener)). Nature of the assay: Trypanosoma cruzi tyrosyl tRNA synthetase (TcYRS) SOP. The conditions noted are these: 30 µM. It is filed as functional.
Assay [11] deals with Chromo domain-containing protein 1 (Saccharomyces cerevisiae (strain ATCC 204508 / S288c) (Baker's yeast)) (UniProt P32657). Nature of the assay: ScCHD-1 Enzyme Inhibition Assay. Further: in the data most compounds retested in dose-response had high values. It is filed as functional. The conditions noted are these: 30 µM.
Chromo domain-containing protein 1 (Saccharomyces cerevisiae (strain ATCC 204508 / S288c) (Baker's yeast)), sequence (P32657 whole entry, the tested form may be a part): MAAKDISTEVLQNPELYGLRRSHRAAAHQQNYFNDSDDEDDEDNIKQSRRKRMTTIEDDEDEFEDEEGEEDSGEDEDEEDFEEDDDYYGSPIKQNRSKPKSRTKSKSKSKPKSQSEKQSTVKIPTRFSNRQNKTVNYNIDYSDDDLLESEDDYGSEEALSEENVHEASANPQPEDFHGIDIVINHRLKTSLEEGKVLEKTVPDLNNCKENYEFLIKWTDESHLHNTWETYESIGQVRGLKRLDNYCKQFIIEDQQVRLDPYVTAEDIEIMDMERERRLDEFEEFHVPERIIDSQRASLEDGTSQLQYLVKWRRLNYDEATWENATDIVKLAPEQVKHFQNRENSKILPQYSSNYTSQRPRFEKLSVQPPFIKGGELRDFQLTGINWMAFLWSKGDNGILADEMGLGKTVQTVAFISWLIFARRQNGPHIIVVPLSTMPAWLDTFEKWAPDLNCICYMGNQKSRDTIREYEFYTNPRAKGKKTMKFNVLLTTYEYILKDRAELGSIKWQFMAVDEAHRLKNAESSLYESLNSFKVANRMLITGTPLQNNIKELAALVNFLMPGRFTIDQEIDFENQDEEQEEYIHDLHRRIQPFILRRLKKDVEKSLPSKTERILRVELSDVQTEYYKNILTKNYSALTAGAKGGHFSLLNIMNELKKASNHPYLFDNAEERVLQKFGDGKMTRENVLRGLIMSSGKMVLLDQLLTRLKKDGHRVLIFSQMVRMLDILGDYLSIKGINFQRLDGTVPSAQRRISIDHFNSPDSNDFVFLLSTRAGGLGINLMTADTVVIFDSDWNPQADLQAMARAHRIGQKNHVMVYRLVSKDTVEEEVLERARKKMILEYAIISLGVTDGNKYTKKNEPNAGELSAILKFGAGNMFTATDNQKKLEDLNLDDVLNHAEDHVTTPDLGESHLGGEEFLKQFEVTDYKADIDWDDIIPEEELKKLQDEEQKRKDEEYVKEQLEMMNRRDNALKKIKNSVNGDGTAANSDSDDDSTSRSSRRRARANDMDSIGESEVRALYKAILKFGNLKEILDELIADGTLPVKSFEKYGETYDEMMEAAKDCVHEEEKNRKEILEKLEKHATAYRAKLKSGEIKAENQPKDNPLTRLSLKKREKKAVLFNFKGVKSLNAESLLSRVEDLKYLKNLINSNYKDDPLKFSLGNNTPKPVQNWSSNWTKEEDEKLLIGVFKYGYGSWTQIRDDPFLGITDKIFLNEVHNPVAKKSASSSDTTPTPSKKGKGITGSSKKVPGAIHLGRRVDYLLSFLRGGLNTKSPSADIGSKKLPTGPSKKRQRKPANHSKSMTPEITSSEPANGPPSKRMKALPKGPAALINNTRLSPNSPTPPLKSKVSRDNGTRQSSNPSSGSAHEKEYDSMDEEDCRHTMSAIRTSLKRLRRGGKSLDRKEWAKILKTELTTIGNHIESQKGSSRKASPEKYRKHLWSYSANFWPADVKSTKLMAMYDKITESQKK

Protein translocase subunit SecA (Escherichia coli (strain K12)), sequence (P10408 whole entry): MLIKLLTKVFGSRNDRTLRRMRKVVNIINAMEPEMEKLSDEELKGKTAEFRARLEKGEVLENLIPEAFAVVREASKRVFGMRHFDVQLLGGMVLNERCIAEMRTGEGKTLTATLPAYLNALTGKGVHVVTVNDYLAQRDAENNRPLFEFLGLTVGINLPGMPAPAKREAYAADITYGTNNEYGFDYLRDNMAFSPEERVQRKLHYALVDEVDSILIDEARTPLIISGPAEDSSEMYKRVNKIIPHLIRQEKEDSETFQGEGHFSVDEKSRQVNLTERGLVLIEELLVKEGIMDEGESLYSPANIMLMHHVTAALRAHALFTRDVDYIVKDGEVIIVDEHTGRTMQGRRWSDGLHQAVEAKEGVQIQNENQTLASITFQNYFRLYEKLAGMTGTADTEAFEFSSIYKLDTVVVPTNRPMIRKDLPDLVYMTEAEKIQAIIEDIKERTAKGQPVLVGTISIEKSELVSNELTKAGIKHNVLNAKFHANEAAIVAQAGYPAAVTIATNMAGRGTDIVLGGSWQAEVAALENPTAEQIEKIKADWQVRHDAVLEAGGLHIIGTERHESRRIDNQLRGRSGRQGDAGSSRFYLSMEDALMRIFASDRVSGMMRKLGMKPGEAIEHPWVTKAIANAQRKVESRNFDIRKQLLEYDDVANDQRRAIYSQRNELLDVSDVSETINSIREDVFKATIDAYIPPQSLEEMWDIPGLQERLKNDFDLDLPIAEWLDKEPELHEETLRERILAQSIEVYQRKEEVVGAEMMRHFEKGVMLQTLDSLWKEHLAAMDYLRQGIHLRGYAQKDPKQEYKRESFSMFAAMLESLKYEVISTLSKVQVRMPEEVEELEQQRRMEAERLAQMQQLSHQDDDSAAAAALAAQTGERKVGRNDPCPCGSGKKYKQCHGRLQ
Sialic acid-binding Ig-like lectin 9 (Homo sapiens), sequence (Q9Y336 whole entry): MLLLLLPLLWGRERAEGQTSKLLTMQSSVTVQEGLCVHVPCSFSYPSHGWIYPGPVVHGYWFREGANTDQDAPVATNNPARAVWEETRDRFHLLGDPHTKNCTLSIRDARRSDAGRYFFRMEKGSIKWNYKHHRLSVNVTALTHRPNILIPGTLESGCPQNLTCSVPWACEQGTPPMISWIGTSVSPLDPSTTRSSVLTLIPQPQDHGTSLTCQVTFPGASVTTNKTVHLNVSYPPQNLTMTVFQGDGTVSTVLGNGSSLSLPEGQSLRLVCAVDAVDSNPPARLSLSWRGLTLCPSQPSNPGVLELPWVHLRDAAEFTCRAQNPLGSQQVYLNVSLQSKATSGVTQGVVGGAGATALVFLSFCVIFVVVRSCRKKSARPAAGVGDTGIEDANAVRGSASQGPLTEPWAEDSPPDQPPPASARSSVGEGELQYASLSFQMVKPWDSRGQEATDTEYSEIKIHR

On to `Cc1cccc(CN2C[C@@H]3CN(C(=O)c4ccsc4)C[C@@H]3C2=O)c1`, for which the Percent Effect in assay [1] was -2.06%; in assay [2], 7.79%; in assay [3], 5.77%; in assay [4] it was 6.12%; in assay [5], -3.25%; in assay [6], 0%. Also, the Percent Effect was 13% in assay [7]; 18.7% in [8]; 3.23% in assay [9]; 8.64% in assay [10]; 0.397% in [11].
With `COCCn1ccc(=O)c(OCC(=O)Nc2ccccc2)c1C`, the Percent Effect in assay [1] is -2.63%; in [2], 6.67%; in assay [3], 2.07%; in [4] it was 6.98%; in assay [5] it was 1.38%; in assay [6], 1.23%. In addition, the Percent Effect was 19.4% in assay [7]; -6.23% in [8]; 1.06% in [9]; 20.5% in [10]; -0.358% in assay [11].
For `Cc1ccc(CN(Cc2cccnc2)C2CC(C)(C)NC(C)(C)C2)s1`, the Percent Effect is -5.72% in assay [1]; 1.35% in assay [2]; 9.33% in [3]; -0.663% in [4]; -3.36% in assay [5]; -5.8% in [6]. Moreover, the Percent Effect in [7] was 10.1%; in assay [8], 13.4%; in assay [9] it was 2.15%; in [10], -1.3%; in assay [11] it was -9.11%.
On to `CCCc1nc(CN2CCOC(Cn3cncn3)C2)no1` (stereo not drawn), for which the Percent Effect in [1] is -1.95%; in assay [2], 11.4%; in [3], -5.09%; in assay [4] it was -4.75%; in assay [5], -1.74%; in assay [6] it was 3.23%. The Percent Effect in [7] was 12.3%; in assay [8] it was 18.7%; in [9], 3.12%; in assay [10], 10.1%; in [11], -24.9%.
As for `COc1c(CNC2CCN(C(C)(C)C)CC2)c(C(C)C)nn1C`, the Percent Effect in [1] was -3.54%; in [2], 10.5%; in assay [3], -6.9%; in assay [4], -3.36%; in assay [5], 6.07%; in assay [6], -2.52%. The Percent Effect in assay [7] is 4.65%; in assay [8], -8.8%; in [9] it was 12.3%; in assay [10], 16.1%; in assay [11], -1.24%.
Take `CCN(CC)CC(=O)NCCc1csc(N2CCCC2)n1`: the Percent Effect in assay [1] was -3.47%; in assay [2], -2.67%; in [3] it was -4.85%; in assay [4], -0.334%; in [5], -2.24%; in assay [6], -1.04%. In addition, the Percent Effect is 5.41% in assay [7]; 5.85% in assay [8]; -0.546% in assay [9]; -1.24% in assay [10]; 6.78% in assay [11].
With `CC(NC(=O)NCCCc1n[nH]c(N)c1C#N)c1ccccc1` (stereo not drawn), the Percent Effect is -5.52% in assay [1]; 22.8% in [2]; 48.4% in assay [3]; -3.62% in assay [4]; 3.68% in assay [5]; -11.8% in assay [6]. Also, the Percent Effect in assay [7] was 14.8%; in assay [8], 7.81%; in [9] it was 6.4%; in assay [10], 24.1%; in [11] it was -5.91%.
For `Cc1nc(C)n(C2CCCN(C(=O)c3sccc3C3CC3)C2)n1` (stereo not drawn), the Percent Effect is -1.6% in assay [1]; 2.53% in assay [2]; -0.568% in assay [3]; -3.81% in assay [4]; -5% in assay [5]; 1.9% in [6]. Also, the Percent Effect in assay [7] is 0.409%; in assay [8], 22.4%; in [9] it was -2.46%; in assay [10] it was -8.86%; in assay [11] it was -7.52%.
